Only some compounds are listed: those with a hit (about 2.5% of all), similar ones and a draw of the others.
ULK1 primary: blocks human autophagy kinase ULK1. O75385. AlphaScreen Atg13 phosphorylation by ULK1, luminescence. inhibition, % at 5.96 µM. actives 1.9% (n = 30,000); in the data active = inhibition above about 43%;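 also: 0% = median of compound wells and 100% = no enzyme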
ASK1 inh: inhibitors of human ASK1 kinase; AID 1159602; Q99683; actives 0.99% (n = 22,000); inhibition, % at 7.44 µM; AlphaScreen MKK6 phosphorylation by ASK1, luminescence; in the data active = inhibition above about 35%;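 also: 0% = median of compound wells and 100% = no enzyme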
Target sequence (Q99683 whole entry, looked up): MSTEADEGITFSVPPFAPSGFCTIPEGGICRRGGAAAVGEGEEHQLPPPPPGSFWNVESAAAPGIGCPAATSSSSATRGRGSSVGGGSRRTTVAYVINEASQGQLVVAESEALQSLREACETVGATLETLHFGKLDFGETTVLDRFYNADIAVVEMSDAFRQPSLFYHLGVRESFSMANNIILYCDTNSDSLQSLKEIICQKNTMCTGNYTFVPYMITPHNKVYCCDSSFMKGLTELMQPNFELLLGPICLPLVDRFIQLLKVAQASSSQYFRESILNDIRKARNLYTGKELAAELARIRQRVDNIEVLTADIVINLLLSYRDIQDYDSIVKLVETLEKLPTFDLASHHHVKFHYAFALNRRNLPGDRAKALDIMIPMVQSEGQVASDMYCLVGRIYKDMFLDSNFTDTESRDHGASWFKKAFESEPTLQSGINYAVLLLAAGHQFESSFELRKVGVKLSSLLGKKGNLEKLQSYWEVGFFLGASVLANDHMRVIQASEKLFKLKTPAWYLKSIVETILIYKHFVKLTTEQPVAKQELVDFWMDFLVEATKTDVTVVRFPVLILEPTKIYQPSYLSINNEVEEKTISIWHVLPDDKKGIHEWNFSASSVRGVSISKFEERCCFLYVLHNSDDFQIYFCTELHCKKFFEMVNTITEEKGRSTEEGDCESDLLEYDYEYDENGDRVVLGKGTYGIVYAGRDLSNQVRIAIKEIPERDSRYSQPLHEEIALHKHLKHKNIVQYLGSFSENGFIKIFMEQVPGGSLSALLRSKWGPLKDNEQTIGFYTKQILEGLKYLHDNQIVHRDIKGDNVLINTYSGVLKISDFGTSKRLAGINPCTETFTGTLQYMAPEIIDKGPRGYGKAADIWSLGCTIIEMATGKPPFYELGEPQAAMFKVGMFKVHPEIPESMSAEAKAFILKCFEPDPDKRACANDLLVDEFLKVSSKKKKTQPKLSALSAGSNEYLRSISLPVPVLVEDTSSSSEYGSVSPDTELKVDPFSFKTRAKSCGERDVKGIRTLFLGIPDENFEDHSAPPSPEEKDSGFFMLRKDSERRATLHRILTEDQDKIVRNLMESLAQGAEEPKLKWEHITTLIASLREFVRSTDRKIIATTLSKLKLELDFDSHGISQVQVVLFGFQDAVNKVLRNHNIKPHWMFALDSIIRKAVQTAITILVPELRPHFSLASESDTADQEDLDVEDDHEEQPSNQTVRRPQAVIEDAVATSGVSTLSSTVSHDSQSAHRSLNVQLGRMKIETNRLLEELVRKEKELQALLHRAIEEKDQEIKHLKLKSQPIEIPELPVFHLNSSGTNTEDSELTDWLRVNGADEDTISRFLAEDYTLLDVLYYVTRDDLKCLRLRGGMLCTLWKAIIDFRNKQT
TruHits interf: interferes with AlphaScreen TruHits signal in ASK1 counter-screen | shares compounds with ASK1 inh | AlphaScreen TruHits beads, signal interference counterscreen | IC50, µM | actives 20% (n = 220) | AID 1159604;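 active = IC50 of 10 µM or lower in the counterscreen; inactive = IC50 above 10 µM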;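 also: loss of AlphaScreen light from TruHits beads alone with no ASK1 enzyme present; potency of signal reduction so a low IC50 flags an assay artifact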
Active calls of the source: *; i = inactive; · = not tested or not shown; ! = a repeat was not active.

SMILES	ULK1 primary	ASK1 inh	TruHits interf
Cn1cc(-c2ccc3cnc(Nc4ccc(-n5cnc(N6CCOCC6)n5)cc4)nc3c2)cn1	56*	48*	>19
Cn1nccc1Nc1nc2ccc(C(=O)NCCOc3ccccc3)cc2s1	1	11	·
NC(=O)c1ccc(-c2cccc(C(=O)NC3CC3)c2)cc1	-16	-20	·
c1ccc(OCCNc2nc(Nc3ncccn3)nc3nc[nH]c23)cc1	5	9	·
O=C1CCCN1CCCNc1ccnc(NCCCN2CCCC2=O)n1	0	-6	·
O=C1Cc2cc(Nc3ccnc(Nc4ccc(N5CCOCC5)cc4)c3)ccc2N1	19	18	·
CC(C)n1cnc2c(Nc3ccccc3)nc(Nc3cccnc3)nc21	52*	-9	·
CCN(CC)C(=O)C1CCCN(c2nc(Nc3ccc(Oc4ccccc4)cc3)c3ncn(C4CCCCC4)c3n2)C1 (centres undefined)	-2	24	·
Cc1nc(C)n(-c2ccc(Nc3cc(-c4nn(CCc5ccccc5)cc4-c4ccccc4)ccn3)cc2)n1	-24	5	·
Cc1cnc(Nc2ccccc2)nc1Nc1ccc(N2CCOCC2)cc1	30	28	·
Fc1cc(-c2nc(Nc3ccc(Cn4cccn4)cc3)ncc2F)cc(N2CCOCC2)c1	-3	3	·
CC(C)n1cnc2c(NC3CCN(Cc4ccccc4)CC3)nc(Nc3cccc(N(C)C)c3)nc21	18	36*	i
O=C(NCCCN1CCCC1=O)c1cc(N2CCCC2CO)nc2ccccc12 (centres undefined)	1	-7	·
CCNc1nc(NCCOc2ccccc2)c2[nH]cnc2n1	1	14	·
O=C1CCCN1CCCNc1nc(Nc2ccccc2)c2[nH]cnc2n1	4	19	·
O=C(NC1CCN(Cc2ccccc2)CC1)c1ccnc(Nc2ccccn2)c1	-11	-8	·
O=C(Cc1cn(-c2ccc(N3CCC(N4CCOCC4)CC3)nn2)c2ccccc12)NC1CCN(Cc2ccccc2)CC1	10	6	·
FC(F)(F)c1ccc(Cn2cnc3c(Nc4ccc(N5CCOCC5)cc4)nc(N4CCN(Cc5ccc6c(c5)OCO6)CC4)nc32)cc1	-16	48*	>20
CC(C)n1cnc2c(NCc3cccc(C(F)(F)F)c3)nc(N3CCN(Cc4ccc5c(c4)OCO5)CC3)nc21	-16	37*	>20
Clc1ccc(CNc2cc(-c3cccnc3)nc(-c3cccnc3)n2)cc1	-7	·	·
CCCNC(=O)c1csc(Nc2ccc(C(F)(F)F)cc2)n1	1	0	·
Cn1cnc(-c2ccccc2Nc2nc(Nc3ccc(N4CCOCC4)cc3)ncc2Cl)n1	-11	11	·
CCN(CC)c1nc(NCCOc2ccccc2)nc(N2CCOCC2)n1	6	-17	·
Oc1c(Cl)cc(Cl)c2cccnc12	27	·	·
CN(C)Cc1cnc(Nc2ccc(N3CCOCC3)cc2)cc1Nc1ccccc1C#N	5	13	·
SMILES	ULK1 primary	ASK1 inh	TruHits interf
Cc1ccc(-c2cc(=O)c3cc(NC(=O)c4ccccc4)ccc3o2)cc1	-4	·	·
COc1cc(Nc2ncc(C)c(Nc3cc(OC)c(OC)c(OC)c3)n2)cc(OC)c1OC	28	20	·
Cc1cnc(Nc2ccncc2)nc1NCCCN1CCCC1=O	6	-21	·
Cn1c(Nc2nc3ccc(C(=O)NCc4cccnc4)cc3s2)nc2ccccc21	-27	-24	·
c1ccc(OCCNc2nc(Nc3ccc4ncccc4c3)nc3nc[nH]c23)cc1	28	10	·
Nc1ccc(O)c(C(=O)O)c1	55*	·	·
c1cnc(Nc2nc(Nc3ccc4c(c3)OCO4)c3ncn(C4CCCCC4)c3n2)cn1	1	2	·
CC(C)N(CCNc1cc(Nc2ccc(-n3ccnc3)cc2)ncn1)C(C)C	6	-2	·
N[C@H](C(=O)O)[C@H](O)c1ccc(O)c(O)c1	89*	·	·
O=C(NC1CC1)c1ccc(-c2nc(NCc3cccc(C(F)(F)F)c3)c3ncn(-c4ccccc4)c3n2)cc1	-6	45*	>20
CC(=O)Nc1ccc(Nc2nc(-c3ccc(N4CCOCC4)nc3)ncc2C)cc1	59*	-3	·
Cn1ccc2cc(-c3cc(Nc4ccc(N5CCOCC5)cc4)nc(N)n3)ccc21	26	46*	>20
COc1cc(Nc2nc(Nc3ccc4c(c3)OCO4)c3[nH]cnc3n2)cc(OC)c1OC	52*	6	·
COC(CNC(=O)c1ccc(-c2cnn(-c3ccccc3)c2)nc1)OC	6	·	·
C[n+]1c2cc(N)ccc2cc2ccc(N)cc21	71*	·	·
N#Cc1cc(-c2ccnc(Nc3ccc(N)cc3)n2)ccc1N1CCC(O)CC1	85*	8	·
O=C(NC1CCN(Cc2ccccc2)CC1)c1ccc2nc(Nc3ccccc3)sc2c1	-7	-4	·
COc1cc(N2CCOCC2)ccc1Nc1cc(Nc2ccccc2C(N)=O)c(C)cn1	31	0	·
COc1ccc(CNc2ccnc(-c3ccccc3)n2)cc1	-6	-38	·
CC(C)N(CCNC(=O)c1cnc(-c2cccs2)s1)C(C)C	1	-2	·
NC(=O)c1ccc(-c2cncc(C(=O)NCCCN3CCCC3=O)c2)cc1	2	1	·
c1ccc2c(c1)OCC(c1nc(N3CCOCC3)c3cc(-c4cn[nH]c4)ccc3n1)O2 (centres undefined)	-50	37*	>19
CCCNc1cc(C)nc(Cl)n1	-6	-16	·
COc1ccccc1NS(=O)(=O)c1cccc(C(=O)Nc2ccc(C(=O)O)cc2)c1	10	·	·
FC(F)(F)c1cccc(CNc2ccnc(Nc3cnccn3)n2)c1	0	12	·
SMILES	ULK1 primary	ASK1 inh	TruHits interf
O=C(CCl)Nc1nc(-c2ccc(Br)cc2)cs1	45*	·	·
Cc1cc(Nc2ccc(N3CCOCC3)cc2)nc(Nc2cccc(N(C)C)c2)n1	-5	41*	>20
N#C/C(=C\c1cccc([N+](=O)[O-])c1)C(=O)Nc1ccc([N+](=O)[O-])cc1Br	45*	·	·
Cc1ncn(-c2ccc(Nc3ncc4cccc(-c5cncc6ccccc56)c4n3)cc2)n1	-3	-1	·
FC(F)(F)c1ccc(Cn2cnc3c(Nc4ccccc4)nc(Nc4ccc(N5CCOCC5)cc4)nc32)cc1	-18	28	·
c1cc(-n2cnc(N3CCOCC3)n2)ccc1Nc1ncc2ccc(-c3cn[nH]n3)cc2n1	59*	49*	>19
CCCNc1nc(-c2ccc(OC)nc2)nc2c1ncn2C1CCCCC1	2	-1	·
CS(=O)(=O)c1ccc(-c2ccnc(Nc3ccc(C(N)C(F)(F)F)cc3)n2)cc1 (centres undefined)	20	-21	·

High-throughput results (PubChem BioAssay)
